This is part of a sample that, as a whole, favours compounds with a hit. Of some 83,000 tested, about 20% had one in any assay.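 Each cell line was grown in a 96-well plate and treated with one concentration of compound for 48 hours. Values below 10 were considered active.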 Activity calls are given as the source filed them.

This note sets out measurements from PubChem BioAssay (NCI).

In this test the test system is OVCAR-3 ovarian. Kind of test: NCI-60 one-dose screen, 48 h (100 = growth as untreated, 0 = no growth, -100 = all killed). Particulars: 10 µM unless noted. The procedure:
Growth inhibition of the OVCAR-3 human tumor cell line is measured as a screen for anti-cancer activity. Cells are grown in 96 well plates and exposed to the test compound for 48 hours. Compounds are tested at a single concentration, which is 10^-5 M for most compounds. The reported endpoint is percent growth (GI% or GIPRCNT), where numbers from 0 - 100% represent growth inhibition, and numbers from -100% - 0 represent cell death. For example, a value of 40 represents 60% growth inhibition. A value of 0 means no net growth occurred over the course of the experiment. A value of -40 indicates 40% of cells at the beginning of the experiment died by the end of the experiment. A value of -100 means all cells are dead at the end of the experiment.
NCI-60 Human Tumor Cell Lines Screen was performed using the standard one-dose NCI protocol, which is described in more detail at https://dtp.cancer.gov/discovery_development/nci-60/default.htm.
Compounds with GIPRCNT values below 10 were considered active. Activity score was based on GIPRCNT using the following formula: […]
Score is 0 for GIPRCNT values of 100 or above, 50 for GIPRCNT values of 0, and 100 for GIPRCNT values of -100.
With `CCN1C(=O)C2(Nc3ccccc3S2)c2cc(C)ccc21` (stereo not given), the growth was 108% (inactive).

`O=c1[nH]c(=S)c2c(n1CCCO)CCC2`: the growth is 110% (inactive).

As for `COc1cc(-c2nc3ccccc3o2)cc(CN2CCN(c3ccccc3)CC2)c1O`, the growth is 63.7% (inactive). To `COc1cccc(C2C3=C(COC3=O)N(CCO)c3cc4c(cc32)OCO4)c1` (stereo not given) belongs -64.9% (active); to `Cc1nc(-c2ccccc2)cc2c(O)c(C(=O)N/N=C/Cc3ccccc3)[nH]c(=O)c12`, 116% (inactive); to `COC(=O)[C@H]1CCCN1C(=O)[C@H]1CCCN1C(=O)[C@@H](Cc1c[nH]c2ccccc12)NC(=S)Nc1cc(C(F)(F)F)cc(C(F)(F)F)c1`, 48.3% (inactive). On to `O=C1C(N2CCOCC2)=Cc2cccc3cccc1c23`, for which the growth was 101% (inactive). The same measure for `O=C(COc1ccc(/C=C2\CSc3ccccc3C2=O)cc1)c1ccc(Cl)cc1`: 96% (inactive); for `O=C(CCCCCCC(=O)Nc1ccc2c(c1)/C(=C/c1ccc[nH]1)C(=O)N2)NO`: -57.8% (active); for `c1ccc2cc(Cn3c(-c4ccc5ccccc5c4)[n+](Cc4ccc5ccccc5c4)c4ccccc43)ccc2c1`: -96% (active). The same measure for `COc1cc(C(=O)N(C(C)C)C2CCCCC2)cc(OC)c1OC`: 113% (inactive); for `C=C1CC[C@@H]2[C@@](C)(CCC[C@]2(C)C(=O)O)[C@@H]1CC[C@H](CO)CCO`: 76.4% (inactive). To `Cc1nc2ccc(Cl)cc2n1C` belongs 109% (inactive). For `Cc1c(C(=O)Nc2nc(-c3ccccc3)cs2)nnn1-c1ccccc1Br`, the growth was 57.3% [50 µM] (inactive). To `COC1(OC)C2(Cl)C=C(c3ccccc3)C1(Cl)C(Cl)=C2Cl` (stereo not given) belongs 107% (inactive); to `Cc1nc2cc(Nc3nc(NCCN)nc(Nc4ccc(F)cc4)n3)ccc2n1Cc1ccccc1`, 86.7% (inactive); to `Cc1nc2cc(Nc3nc(Cl)nc(Nc4ccc(F)cc4)n3)ccc2n1Cc1ccccc1`, 94.2% (inactive). Consider `CN1CCN(C)c2cncc(Br)c2C1=O`, for which the growth was 109% (inactive). For `O=S(=O)(Nc1ncccn1)c1ccc(Nc2ccc3nnc(-c4ccncc4)n3n2)cc1`, the growth is 104% (inactive). As to `CCOC(=O)c1[nH]c2cc(Cl)ccc2c1[C@@H](C(=O)NC(C)(C)C)N(CC)C(=O)CCCCC#Cc1cccc2c1CN(C1CCC(=O)NC1=O)C2=O` (stereo not given in full), the growth is 8.96% (active). In the case of `COc1ccc(S(=O)(=O)ON=C2C=C(C)C(=O)C(C)=C2)cc1`, the growth is 68.5% (inactive).

`CCCCCCCCCCCC(=O)[O][Sn]([CH2]CCC)([CH2]CCC)[CH2]CCC`: the growth was -97.5% (active).

On to `COc1ccc(-c2nc3sc(C)cn3c2/C=C/C(=O)c2cc(OC)c(OC)c(OC)c2)cc1`, for which the growth is 41.7% (inactive). To `CCN1CCN(C(=S)SCC(=O)Nc2nc3ccc(OC)cc3s2)CC1` belongs 101% (inactive); to `CCCC1=NNC(=O)C1`, 120% (inactive); to `O=C(Nc1ccc(F)cc1)c1ccc(C(=O)Nc2ccc(F)cc2)cc1`, 109% (inactive). To `CN1CCC(OC2c3ccccc3CCc3ccccc32)CC1` belongs 106% (inactive).

Consider `CCCCNNC(=O)c1ccc(Br)cc1`, for which the growth was 68.8% (inactive). Turning to `COc1ccc(-c2nc(Nc3ccc(F)cc3)nc(Nc3ccc4c(c3)nc(C)n4Cc3ccccc3)n2)cc1`, the growth was 50.5% (inactive).

As to `O=c1nc(NO)[nH]c(=O)n1Cc1ccc(F)cc1`, the growth was 112% (inactive). Regarding `O=C1CC2c3cc(-c4cc5ccccc5o4)ccc3CCN2C(=O)N1c1ccccc1` (stereo not given), the growth was 99.3% (inactive). To `CCN(C(=O)c1ccc2c3c(cccc13)C=C2)c1ccccc1` belongs 112% (inactive). The same measure for `COc1ccc(/C=C(\C#N)c2cc3ccccc3n2C)cc1`: -34.3% (active); for `CCOC(=O)c1c(Cl)c2c(n1Cc1ccc(OC)cc1)-c1oncc1CCC2`: 102% (inactive); for `CN1CCN(c2nc(-c3ccncc3)nc3sc4c(c23)CCCCCC4)CC1`: 93.5% (inactive). With `O=c1[nH]c(=O)n(Cc2ccc(F)cc2)cc1F`, the growth was 116% [50 µM] (inactive). On to `O=C1/C(=C/c2ccccc2F)CNC/C1=C\c1ccccc1F`, for which the growth is -68.6% (active). As for `CCCCCCCC/C=C\CCCCCCCCOc1cccc(CC(=O)NCC[N+]2(C)CCCC2)c1`, the growth was 96.2% (inactive).

For `O=C(NCc1ccco1)C1CCN(S(=O)(=O)c2ccc(Cl)cc2)CC1`, the growth is -64.7% (active).

Consider `COc1ccc(-n2ncc3c2ccc2cc(S(=O)(=O)c4ccccc4)c(=O)n(C)c23)cc1`, for which the growth was 91.1% (inactive).
